Test results as given in PubChem BioAssay (NCATS).
Where “and” joins values, the source holds several entries; their conditions need not be identical. Equal entries are not always repeated. Results filed as inconclusive are left out. Values without a mark were called inactive. Calls of active or inactive are those of the source. Calls follow the shape of the dose curve; as a rule, active = well fitted inhibition curve with a large enough effect; inconclusive = small, poorly fitted or top-dose-only effect; inactive = no such curve, though single readings can be large or run the other way.

experiment: Confirmatory qHTS for small molecule stabilizers of the endoplasmic reticulum resident proteome: Secreted ER Calcium Modulated Protein (SERCaMP) assay (AID 1508628); conditions: SERCaMP secreted luciferase ER calcium/proteostasis reporter; series mostly up to 76.3 µM; activity change, negative = decrease: at the top concentration; also: nearly all actives have a fitted effect of over 40% in size
Excerpt: Assay Provider: Brandon K. Harvey Ph.D.
National Institute on Drug Abuse, National Institutes of Health, Baltimore, MD
Endoplasmic reticulum (ER) dysregulation is associated with human pathologies including neurodegenerative, cardiovascular, muscular, and diabetic conditions. Maintenance of ER calcium is critical for functions of the ER and its depletion can lead to loss of ER resident proteins, in a process termed exodosis. Therapeutic compounds capable of attenuating the redistribution of ER proteins under pathological conditions may slow or stop disease progression. To identify such compounds, we performed a quantitative high-throughput screen (qHTS) using the SERCaMP assay, which monitors secretion of ER resident proteins triggered by calcium depletion.
SERCaMP was initially developed as a reporter of ER calcium homeostasis using a Gaussia luciferase with a modified signal peptide and carboxy-terminus (GLuc-SERCaMP), modifications that confer secretion of the reporter in response to ER calcium depletion (Henderson et al., 2014). The assay was used to screen 9,501 compounds, including a collection of drugs approved by the FDA (US), EMA (EU), NHI (Japan), and HC (Canada) regulatory agencies (Huang et al., 2011). Since the SERCaMP reporter reflects the exodosis phenomenon (Trychta et al., 2018a), compounds identified in the screen have the potential to prevent exodosis by different mechanisms such as stabilizing ER calcium or augmenting ERS retrieval.
1. Henderson, M.J., Wires, E.S., Trychta, K.A., Richie, C.T., and Harvey, B.K. (2014). SERCaMP: a carboxy-terminal protein modification that enables monitoring of ER calcium homeostasis. Mol Biol Cell 25, 2828-2839.
2. Huang, R., Southall, N., Wang, Y., Yasgar, A., Shinn, P., Jadhav, A., Nguyen, D.T., and Austin, C.P. (2011). The NCGC pharmaceutical collection: a comprehensive resource of clinically approved drugs enabling repurposing and chemical genomics. Sci Transl Med 3, 80ps16.
3. Trychta, K.A., Back, S., Henderson, M.J., and Harvey, B.K. (2018a). KDEL Receptors Are Differentially Regulated to Maintain the ER Proteome under Calcium Deficiency. Cell Rep 25, 1829-1840 e1826.
SEQUENCE No. (1, 2, 3, etc.); […] (e.g., Cells, Incubation, Reagent, etc.); VALUE and DESCRIPTION.
1; Reagent; 5 uL; 1000 SH-SY5Y cells per wells
3; Compound; 23 nL; Control inhibitor / compound library
5; Reagent; 100 nM; Thapsigargin
7; Reagent; 1 uL; 0.5x coelenterazine
8; Detection; Luminescence; ViewLux imaging system
NOTES (numbers refer to sequence above)
1; SH-SY5Y human neuroblastoma cells stably expressing GLuc-SERCaMP (SH-SY5Y-GLuc-ASARTDL) cells were seeded in 1,536 well white tissue culture treated plates (Corning, Cat# 7464) in DMEM-high glucose-sodium pyruvate (ThermoFisher Scientific, Cat #10569) supplemented with 10% bovine growth serum (Hyclone), 10 U/ml penicillin (Gibco), 10 ug/ml streptomycin (Gibco), and 20 mM HEPES.
2; Assay plates were incubated for 5 hour at 37C in a humidified incubator containing 5% CO2.
3; qHTS libraries (23 nl, final concentrations of 1.53 uM, 7.67 uM, 38.3 uM) or controls (neutral control: DMSO, positive control: dantrolene) were added using a Kalypsis pin-tool Robotic System equipped with 1536 pinheads.
4; Cells were then incubated for 16 hours at 37C, 5% CO2.
5; Thapsigargin was added at 100 nM to deplete ER calcium stores.
6; Cells were incubated for 4 hour (37 °C, 5% CO2)
7; Gaussia luciferase in the medium was measured by adding 1 ul of 0.5x coelenterazine (final concentration 0.07x) prepared in Gaussia Luciferase Glow Assay Buffer (Pierce), without addition of the Cell Lysis Buffer Reagent.
8; Luminescence was measured using a ViewLux […] CCD imaging system (Perkin Elmer) equipped with clear filters. […] The same controls were also used for the calculation of the Z' factor, a measure of assay quality control, as previously described (Zhang et al., 1999). […]
% is scaled to controls: 0 for no effect and ±100 for the full control effect; potency is read from the fitted curve at half-maximal effect.

SMILES | Potency | activity change, negative = decrease
COC(=O)[C@@H](N)Cc1ccc(O)c(O)c1 | 35.5 µM (active) | 
c1cc(CN2CCCCC2)cc(OCCCNc2nc3ccccc3s2)c1 | 12.6 µM (active) | 
OC(CCN1CCCCC1)(c1ccccc1)C1CCCCC1 (stereo not given) | 35.5 µM (active) | 
CCC(=O)c1ccc2c(c1)N(CCCN(C)C)c1ccccc1S2 |  | 227%
O=C(O)CN(CCN(CC(=O)O)CC(=O)O)CCN(CC(=O)O)CC(=O)O |  | 9.61% [at 38.8 µM]
CCc1cccc(N(C)C(N)=Nc2cccc3ccccc23)c1 | 15.8 µM (active) | 
COC(=O)[C@H]1[C@H]2C[C@@H]3c4[nH]c5cc(OC)ccc5c4CCN3C[C@H]2C[C@@H](OC(=O)c2cc(OC)c(OC)c(OC)c2)[C@@H]1OC | 15.8 µM (active) | 
NC(=Nc1ccccc1)Nc1ccccc1 | 3.55 µM (active) and 5.62 µM (active) and 355 nM (active) | 
CCN(CC)CCCN(c1ccccc1)C1Cc2ccccc2C1 | 39.8 µM (active) | 
CN1C[C@H](C(=O)N[C@]2(C)O[C@@]3(O)[C@@H]4CCCN4C(=O)[C@H](Cc4ccccc4)N3C2=O)C[C@@H]2c3cccc4[nH]cc(c34)C[C@H]21 | 25.1 µM (active) | 
